The source made the active and inactive calls. The calls were made as follows: active = hit-call score of the fitted dose curve at least 0.9, where 1 is the maximum; inactive = score below 0.9.

For orientation: AC50 means the concentration giving half of the maximal activity seen.

Chain of human PKD2 (PRKD2) CAMK Kinase, PRKD2 (gene 25865) (Q9BZL6 whole entry, looked up): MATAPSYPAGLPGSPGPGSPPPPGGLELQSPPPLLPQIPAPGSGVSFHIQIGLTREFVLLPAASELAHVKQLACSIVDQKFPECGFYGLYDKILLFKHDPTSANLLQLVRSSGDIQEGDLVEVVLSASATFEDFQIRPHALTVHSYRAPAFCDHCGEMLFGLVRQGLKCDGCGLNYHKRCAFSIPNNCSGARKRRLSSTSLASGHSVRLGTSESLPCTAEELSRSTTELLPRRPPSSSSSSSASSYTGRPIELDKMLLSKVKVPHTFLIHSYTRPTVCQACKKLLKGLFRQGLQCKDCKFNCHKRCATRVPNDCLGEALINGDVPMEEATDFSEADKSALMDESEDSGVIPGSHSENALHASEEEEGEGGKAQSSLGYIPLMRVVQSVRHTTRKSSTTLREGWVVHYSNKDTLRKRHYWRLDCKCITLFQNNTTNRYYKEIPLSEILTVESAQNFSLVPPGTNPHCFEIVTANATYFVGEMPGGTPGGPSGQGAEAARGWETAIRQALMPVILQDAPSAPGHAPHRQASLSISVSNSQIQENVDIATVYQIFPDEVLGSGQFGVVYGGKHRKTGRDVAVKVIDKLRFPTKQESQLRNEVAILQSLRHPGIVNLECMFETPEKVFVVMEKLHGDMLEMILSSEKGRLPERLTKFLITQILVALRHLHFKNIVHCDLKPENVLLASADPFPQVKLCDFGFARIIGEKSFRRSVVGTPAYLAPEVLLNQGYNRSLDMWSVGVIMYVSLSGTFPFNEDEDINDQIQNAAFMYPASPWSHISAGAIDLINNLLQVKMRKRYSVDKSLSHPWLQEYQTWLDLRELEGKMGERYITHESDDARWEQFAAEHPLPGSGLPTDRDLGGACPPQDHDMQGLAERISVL

This assay addresses human PKD2 (PRKD2) CAMK Kinase, PRKD2 (gene 25865) (UniProt Q9BZL6). The assay is described as follows: ERF_KP_ENZ_hPKD2: Eurofins (ERF) Enzymatic Radiometric [10 uM ATP] KinaseProfiler LeadHunter Assay for human PKD2 (PRKD2) CAMK Kinase. As for the experimental part:
ERF_KP_ENZ_hPKD2 is a biochemical, single-readout assay that uses extracted gene-proteins in a cell-free assay. Measurements were taken 0.66 hour after chemical dosing in a 96-well plate. See PKD2 Human Protein Ser/Thr Kinase Enzymatic Radiometric Assay [10 uM ATP], KinaseProfiler.ERF_KP_ENZ_hPKD2 is an assay component calculated from the ERF_KP_ENZ_hPKD2 assay. It is designed to measure enzyme activity using a type of enzyme reporter as detected by scintillation counting with radiometry technology.Data from the assay component ERF_KP_ENZ_hPKD2 was analyzed at the assay endpoint, ERF_KP_ENZ_hPKD2, in the positive analysis fitting direction relative to DMSO as the negative control and baseline of activity. Using a type of enzyme reporter, loss-of-signal activity can be used to understand changes in enzymatic activity as they relate to gene PRKD2. To generalize the intended target to other relatable targets, this assay endpoint is annotated to the kinase intended target family, where the subfamily is serine/threonine kinase.
PKD2 (h) is incubated with 20 mM HEPES pH 7.4, 0.03% Triton X-100, 30 uM […], 10 mM MgAcetate and [gamma-33P]-ATP (specific activity and concentration as required). The reaction is initiated by the addition of the Mg/ATP mix. After incubation for 40 minutes at room temperature, the reaction is stopped by the addition of phosphoric acid to a concentration of 0.5%. […]
`O=C(/C=C/c1ccc(O)cc1)CC(=O)/C=C/c1ccc(O)cc1`: the AC50 is 0.3 nM (active).

The values are drawn from PubChem BioAssay AID2284134 (EPA ToxCast).
